Max response, Potency and outcome data for 19 compounds are collected here from PubChem BioAssay (NCATS).

One test deals with CRL-7250. As to the kind of experiment: Cytotoxic Profiling of Annotated Libraries Using Quantitative High-Throughput Screening (AID 1296008). Also: nearly all actives have a fitted effect of over 60% in size. Also: potency is read from the fitted curve at half-maximal effect. To be noted: Five cell lines viability, CellTiter-Glo ATP luminescence, 48-72 h; max response: stronger effect = lower value. An outline of the steps:
(§1)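 Cells exposed to compounds for 48 or 72 hr at 37 degrees Celsius. Viability read as ATP-coupled luminescence with CellTiter-Glo after 10 min at room temperature.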
(In general: Cellular ATP, detected with luciferase, serves as a proxy for viable cell number.)

In test [1] the test system is HaCat. The description is as above. To be noted: Five cell lines viability, CellTiter-Glo ATP luminescence, 48-72 h; max response: stronger effect = lower value. An outline of the steps: as §1
In the next test the test system is NIH3T3. Described as above. The following applies: Five cell lines viability, CellTiter-Glo ATP luminescence, 48-72 h; max response: stronger effect = lower value. An outline of the steps: as §1
The test system of another test is MCC-13. The test can be described thus: qHTS assay to identify novel small-molecules to repurpose for Merkel cell carcinoma treatment (AID 1296009). Also: nearly all actives have a fitted effect of over 60% in size. Also: potency is read from the fitted curve at half-maximal effect. The following applies: MCC and control cell lines, CellTiter-Glo viability, 72 h; series mostly up to 46 µM. An outline of the steps:
(§2)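 Cells were treated for 72 hr at 37 degree celsius with compounds in 8- or 11-point dose response. Viability was read by CellTiter-Glo luminescence, normalized to no-cell (cytotoxicity) and DMSO controls.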
In general terms: In qHTS, concentration-response curves come from the screen itself.

The subject of a further test is MCC-26. The description is as above. To be noted: MCC and control cell lines, CellTiter-Glo viability, 72 h; series mostly up to 46 µM. In outline: as §2
A further test concerns MKL-1. Described as above. The following applies: MCC and control cell lines, CellTiter-Glo viability, 72 h; series mostly up to 46 µM. In outline: as §2
For the next test, the system named is MKL-2. Described as above. To be noted: MCC and control cell lines, CellTiter-Glo viability, 72 h; series mostly up to 46 µM. In outline: as §2
A further test concerns UISO. Described as above. The following applies: MCC and control cell lines, CellTiter-Glo viability, 72 h; series mostly up to 46 µM. An outline of the steps: as §2
Another test has as its system WaGa. The description is as above. To be noted: MCC and control cell lines, CellTiter-Glo viability, 72 h; series mostly up to 46 µM. An outline of the steps:
as §2

For another test, the system named is C33A. As to the kind of experiment: Primary qHTS to identify gynecologic anti-cancer compounds using libraries of approved drugs and bioactive compounds (AID 1345084). Also: nearly all actives have a fitted effect of over 55% in size. To be noted: Gynecologic cancer cell panel viability, ATPlite luminescence, 48 h; series mostly up to 57.5 µM. In outline: (§3)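 48 h compound exposure at 37 C, 5% CO2; five-point qHTS. ATPlite luminescence readout of cell ATP.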

For another test, the system named is CAOV3. Described as above. The following applies: Gynecologic cancer cell panel viability, ATPlite luminescence, 48 h; series mostly up to 57.5 µM. In outline: as §3
Another test concerns CASKI. Described as above. To be noted: Gynecologic cancer cell panel viability, ATPlite luminescence, 48 h; series mostly up to 57.5 µM. An outline of the steps:
as §3

The next test relates to Es-2. Described as above. To be noted: Gynecologic cancer cell panel viability, ATPlite luminescence, 48 h; series mostly up to 57.5 µM. In outline:
as §3

A further test relates to HeLa. The test is described as above. The following applies: Gynecologic cancer cell panel viability, ATPlite luminescence, 48 h; series mostly up to 57.5 µM. In outline:
as §3

Another test deals with KB-3-1. As to the kind of experiment: Cytotoxic Profiling of Annotated Libraries Using Quantitative High-Throughput Screening (AID 1296008). Also: nearly all actives have a fitted effect of over 60% in size. Also: potency is read from the fitted curve at half-maximal effect. The following applies: Five cell lines viability, CellTiter-Glo ATP luminescence, 48-72 h; max response: stronger effect = lower value. An outline of the steps:
as §1

Test [2] deals with HACAT. As to the kind of experiment: qHTS assay to identify novel small-molecules to repurpose for Merkel cell carcinoma treatment (AID 1296009). Also: nearly all actives have a fitted effect of over 60% in size. Also: potency is read from the fitted curve at half-maximal effect. To be noted: MCC and control cell lines, CellTiter-Glo viability, 72 h; at 44.8 µM (top of the series) unless noted. An outline of the steps: as §2

Where “and” joins values, the source holds several entries; their conditions need not be identical. Equal entries are not always repeated. Records with an inconclusive call do not appear. Values without a mark were called inactive. Calls of active or inactive are those of the source. Calls follow the shape of the dose curve; as a rule, active = well fitted curve in the direction sought with a large enough effect; inconclusive = small, poorly fitted or top-dose-only effect, or another doubt; inactive = no such curve, though single readings can be large; an effect the other way counts as inactive or inconclusive.
% is scaled to controls: 0 for no effect and ±100 for the full control effect.

Consider `O=C(Nc1cccc(C(F)(F)F)c1)Nc1cc(S(=O)(=O)NC2CC2)ccc1-c1ccsc1`, for which the max response was -35.6% in the test on CRL-7250, -22.2% with HaCat [1] and -27% in the test with NIH3T3. For the same compound, the Potency entry in the test with MCC-13, in the test on MCC-26, with MKL-1, in the test on MKL-2, with UISO and in the test on WaGa was “inactive” each time. For the same compound, the Potency result in the test with C33A, in the test on CAOV3, in the test on CASKI, with Es-2 and in the test with HeLa was “inactive” throughout.
For `CCC(=C(c1ccc(O)cc1)c1ccc(OCCNC)cc1)c1ccccc1`, the max response in the test with CRL-7250 was -6.43%; in the test with HaCat [1], -11.9%. The Potency entry in the test on MCC-13, with MCC-26, in the test with MKL-1, in the test with MKL-2, in the test with UISO and in the test on WaGa was “inactive” each time.
In the case of `Oc1ccc(C=Cc2cc(O)cc(O)c2)cc1`, the values for the max response in the test with CRL-7250, in the test on HaCat [1] and in the test with KB-3-1 were -12.2%, -24.3% and -2.23%, respectively. The Potency result with MCC-13, with MCC-26 and in the test with MKL-1 was “inactive” throughout.
In the case of `C[C@@H]1CC=CC=CC=CC=C[C@@H](O[C@@H]2O[C@H](C)[C@@H](O)[C@H](N)[C@H]2O)C[C@@H]2O[C@](O)(C[C@@H](O)C[C@@H]3O[C@@H]3C=CC(=O)O1)C[C@H](O)[C@@H]2C(=O)O`, the values for the max response with CRL-7250, in the test with HaCat [1] and in the test on NIH3T3 were -2.36%, -1.58% and 4.91%, respectively. Also, the Potency entry in the test on MCC-13, in the test on MCC-26, in the test on MKL-1, in the test on MKL-2, in the test on UISO and in the test with WaGa was “inactive” in each case.
With `COc1ccc(CCN(C)CCCOc2ccc(S(=O)(=O)c3[nH]c4ccccc4c3C(C)C)cc2)cc1OC`, the outcome in the test with CRL-7250 was inactive. Moreover, the values for the max response in the test on HaCat [1] and in the test with KB-3-1 were -8.82% and 5.18%, respectively. Also, the Potency result with MCC-13 and in the test with MCC-26 was “inactive” each time.
Take `CC(C)Oc1cc(Nc2nc(N[C@@H](C)c3ccc(F)cn3)ncc2Cl)[nH]n1`: the Potency in the test with CRL-7250 was 2.64 µM (active); in the test on KB-3-1 it was 10.5 µM (active); in the test on NIH3T3 it was 5.26 µM (active); with MCC-26, 14.8 µM (active). The max response with HaCat [1] was -29.2%. For the same compound, the Potency result with MKL-1 and with MKL-2 was “inactive” throughout.
With `N#Cc1ccc(Oc2ccc3c(c2)COB3O)cc1`, in the test with CRL-7250, the call was inactive. In addition, the max response with HaCat [1] is -2.09% and 3.76%; in the test on KB-3-1, -8.17% and -9.93%; with NIH3T3 it was -0.632% and -20.3%. Besides, the Potency entry in the test on MCC-13, in the test with MCC-26, with MKL-1, in the test on MKL-2, in the test on UISO and in the test on WaGa was “inactive” in each case. The Potency entry with C33A, in the test on CAOV3, in the test on CASKI and in the test on Es-2 was “inactive” throughout.
For the compound `CCCCC(C)(C)[C@H](O)C=C[C@H]1[C@H](O)CC(=O)[C@H]1CC=CCCCC(=O)O`, the max response with CRL-7250 was -10.4%. Moreover, the call with HaCat [1], with KB-3-1 and in the test on HACAT [2] was inactive. In addition, the Potency entry in the test on MCC-13 and in the test with MCC-26 was “inactive” throughout.
On to `CCOc1ccccc1N=Nc1c(C)[nH]n(-c2nc(-c3ccccc3)cs2)c1=O`, for which the max response in the test with CRL-7250 was -16.1%; with HaCat [1], -4.82%; in the test on KB-3-1, -0.405%; with NIH3T3, -3.32%. Besides, the Potency result with MCC-13, in the test with MCC-26, in the test with MKL-1, with MKL-2, in the test with UISO and with WaGa was “inactive” each time.
`COC(=O)[C@H](c1ccccc1Cl)N1CCc2sccc2C1`: the figures for the max response with CRL-7250, with HaCat [1] and in the test on NIH3T3 were -2.92%, -12% and -0.568%, respectively. The call with KB-3-1 was inactive. The Potency result with MCC-13, in the test on MCC-26, in the test on MKL-1, in the test with MKL-2, in the test with UISO and in the test on WaGa was “inactive” throughout.
`COc1ccc(C=CC(=O)Nc2ccccc2C(=O)O)cc1OC`: the max response was -5.04% with CRL-7250, -7.89% in the test on HaCat [1], 7.16% in the test on KB-3-1 and 0.371% in the test with NIH3T3. The Potency result in the test on MCC-13, with MCC-26, with MKL-1, with MKL-2, in the test on UISO and in the test on WaGa was “inactive” each time.
On to `COc1cc2c(cc1OC)CC(=O)N(CCCN(C)C[C@H]1Cc3cc(OC)c(OC)cc31)CC2`, for which the max response was 4.25% in the test on CRL-7250, -15.9% in the test on HaCat [1], 6.36% in the test with KB-3-1 and -18.8% in the test with NIH3T3. The Potency result in the test with MCC-13, with MCC-26, in the test on MKL-1, with MKL-2, in the test with UISO and with WaGa was “inactive” in each case.
As to `Cc1ccc(S(=O)(=O)Nc2nc3ccccc3nc2Nc2ccc3nsnc3c2)cc1`, the values for the max response in the test on CRL-7250 and with NIH3T3 were -6.76% and -28.1%, respectively. The values for the Potency in the test on HaCat [1], with MKL-1 and with UISO were 14.4 µM (active), 1.82 µM (active) and 5.12 µM (active), respectively. Also, the compound was classed as inactive with KB-3-1. For the same compound, the Potency entry in the test on MCC-13, in the test with MCC-26 and in the test on MKL-2 was “inactive” throughout.
As for `CNC(=O)c1cc(COc2nnc(Nc3ccc(Cl)cc3)c3ccoc23)ccn1`, the max response in the test with CRL-7250 is -22.5%; in the test on HaCat [1], 1.3%; with KB-3-1, -2.71%; with NIH3T3, -16.8%. The Potency result in the test with MCC-13, in the test on MCC-26, with MKL-1, in the test on MKL-2 and with WaGa was “inactive” in each case.
With `C[C@H]1O[C@@H](n2cc(F)c(=O)[nH]c2=O)[C@H](O)[C@H]1O`, the max response is -14.8% in the test with CRL-7250, -27.2% with HaCat [1] and -15.3% with KB-3-1. For the same compound, the Potency result in the test with MCC-13, in the test on MCC-26, in the test with MKL-1 and with MKL-2 was “inactive” throughout.
As for `CCC(=O)OCC(=O)[C@@]1(OC(=O)CC)[C@@H](C)C[C@@H]2[C@H]3CCC4=CC(=O)C=C[C@]4(C)[C@@]3(F)[C@@H](O)C[C@@]21C`, the max response in the test with CRL-7250 is -3.82%; with HaCat [1], -0.0521%; with NIH3T3, 0.981%. In addition, the call in the test with KB-3-1 was inactive. In addition, the Potency entry in the test on MCC-13, in the test on MCC-26, in the test on MKL-1, in the test on UISO and in the test on WaGa was “inactive” each time.
Take `CC(C)c1onc(-c2c(Cl)cccc2Cl)c1COc1ccc(C=Cc2cccc(C(=O)O)c2)c(Cl)c1`: the max response in the test with CRL-7250 is -1.7%; in the test with HaCat [1], -7.35%; in the test on KB-3-1, 6.78%; with NIH3T3, 4.7%. Also, the Potency result in the test with MCC-13, in the test on MCC-26, in the test with MKL-1, in the test on MKL-2, in the test with UISO and in the test on WaGa was “inactive” throughout.
On to `COc1cc2c(cc1OC)[C@@H]1Cc3ccc(OC)c(OC)c3CN1CC2`, for which the max response in the test on CRL-7250 is -7.12%; in the test with HaCat [1], -3.71%; in the test on KB-3-1, -25.3%; in the test on NIH3T3, -3.25%. Moreover, the Potency entry in the test with MCC-13, in the test with MCC-26, in the test with MKL-1 and with UISO was “inactive” each time. Besides, the Potency with MKL-2 is 18.7 µM (active).
Take `CO[C@H]1/C=C\O[C@@]2(C)Oc3c(C)c(O)c4c(O)c(c5c(nc6cc(C)ccn65)c4c3C2=O)NC(=O)C(C)=CC=C[C@H](C)[C@H](O)[C@@H](C)[C@@H](O)[C@@H](C)[C@H](OC(C)=O)[C@H]1C`: the max response in the test on CRL-7250 is 3.34%; in the test on HaCat [1] it was -2.46%; with KB-3-1 it was -2.96%; with NIH3T3 it was -4.51%. Besides, the Potency entry in the test with MCC-13, in the test on MCC-26, with MKL-2 and in the test on UISO was “inactive” throughout.
